Measurements from PubChem BioAssay AID1035470 (Broad Institute, 2014).
Fewer than 10 of roughly 1,800 compounds were called active. Another 16% or so got no clear call; they are omitted.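 Rule for the calls: active = compound lowering the normal-ribosome reporter at least twice as much as the humanized-ribosome reporter, growth loss under a set limit; inconclusive = no clear call, values can overlap the other calls; inactive = the rest.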 Not all results are given here. Results with a measured potency or affinity are listed apart.

Experiment: growth inhibition of wild-type GFP E. coli versus G2058-humanized strain, dose response, G2058 mutant RFP vs wild-type GFP, cherry-pick, two tests (AID 1035470)
Details: E. coli WT-GFP vs G2058-humanized RFP, fluorescence, 24 h; series mostly up to 50 µM

outcome, inactive:
COC(=O)CNC(=O)COC(=O)c1ccc(Cl)nc1
CC(OC(=O)CCc1nc2ccccc2c(=O)[nH]1)C(=O)c1ccc(Br)cc1 (configuration not stated)
C(=C/c1nccc2c1[nH]c1ccccc12)/c1ccc2c(c1)OCO2
O=C(Nc1cc(S(=O)(=O)N2CCOCC2)ccc1N1CCOCC1)c1ccc([N+](=O)[O-])s1
Cc1cc(Br)cn2c(Cc3cccc(Cl)c3)c(-c3ccco3)nc12
Cc1nc2ccccn2c1C(=O)Nc1ccc(Cl)cc1
COC(=O)c1ccc(CSc2nc3ccccc3s2)o1
C[C@@H]1CCCCO[C@@H](CN(C)C(=O)CCCN(C)C)[C@H](C)CN([C@@H](C)CO)C(=O)c2cc(NC(=O)Nc3cccc4ccccc34)ccc2O1
Cc1nc(Nc2ccccc2)sc1C(=O)Nc1ccccc1
Cn1c(=O)c2c(ncn2CC(O)CNc2ccc(F)cc2)n(C)c1=O (configuration not stated)
CC1Cc2cc(S(=O)(=O)N3CCN(c4cccc(Cl)c4)CC3)ccc2N1C(=O)C1CC1 (configuration not stated)
Nc1ccccc1C#CC(=O)c1ccccc1
Cn1cc(CN2CCCC(C(=O)c3cccs3)C2)c(-c2cccc(Cl)c2)n1 (configuration not stated)
CC(=O)N1c2c(cc(Br)cc2S(=O)(=O)N2CCCCC2)CC1C (configuration not stated)
CC(OC(=O)COc1ccccc1)C(=O)NC1CCCC1 (configuration not stated)
O=C(CCNC(=O)c1ccco1)Nc1cccc(Br)c1
CC1(C)CC2CC(C)(CN2c2ncnc3ccccc23)C1 (configuration not stated)
CS(=O)(=O)N(CC(=O)N1CCc2ccccc2C1)c1cccc(Br)c1
O=S(=O)(NCc1cc(-c2ccccc2)no1)c1ccccc1Cl
CC(=O)c1ccc(-c2cccc([C@H]3[C@@H]4C=CC[C@@H](C)[C@@H]4C(=O)N3Cc3ccccc3)c2)cc1
O=C(NC1CCCCC1)C(c1cccc2ccccc12)n1c(=O)c(-c2ccco2)nc2ccccc21 (configuration not stated)
CC(C)(C)CC(=O)NCCc1csc(-c2ccccc2)n1
Cc1cccc(NC(=O)CN(C)S(=O)(=O)c2cccs2)c1
Cc1ccc2oc(C(=O)N(C)Cc3ccc(C)o3)c(C)c2c1
O=C(NCc1cccnc1)C1CCN(S(=O)(=O)c2cc([N+](=O)[O-])ccc2Cl)CC1
COc1ccc(CNC(=O)c2sc3nc4c(c(C(F)(F)F)c3c2N)CCC4)cc1OC
CSc1ccccc1OCc1cc(C(=O)N(C)Cc2nonc2C)no1
O=C1Nc2ccc(F)cc2C12Nc1ccccc1-c1nnc(SCc3ccccc3)nc1O2 (configuration not stated)
COc1cccc(NC2=Nc3cccc4cccc2c34)c1
COCc1nnc(NC(=O)c2ccc(S(=O)(=O)N3CCCC3)cc2)o1
O=C(COc1cccc2c1CCN(Cc1ccc(Br)cc1)C2=O)N1CCOCC1
Cc1cccc(OCc2nc(C#N)c(N3CCCC3)o2)c1
Cc1onc(-c2c(Cl)cccc2Cl)c1C(=O)Nc1ccc(Cl)cn1
NS(=O)(=O)c1ccc(NC(=O)CCC(=O)O)cc1
Cc1ccc(NC(=O)C[n+]2cc(-c3ccccc3)n3c2CCC3)cc1
Cc1ccc(S(=O)(=O)Nc2ccc3c(c2)C(=O)N([C@@H](C)CO)C[C@@H](C)[C@H](CN(C)C(=O)c2ccccc2)OCCCC[C@@H](C)O3)cc1
COc1ccc(NC(=O)Nc2cccc3c2O[C@@H](CN(C)S(=O)(=O)c2ccc(Cl)cc2)[C@H](C)CN([C@@H](C)CO)C3=O)cc1
O=C1c2ccccc2C(=O)N1CCc1c[nH]c2ccccc12
CC(=O)Cc1cc(O)c2ccccc2c1OC(=O)c1ccc(Br)cc1
COc1ccc(CC(=O)NC(C)c2ccc3ccccc3c2)cc1 (configuration not stated)
Fc1ccc(Br)cc1SCCc1ccncc1
C[C@@H]1CCCCO[C@@H](CN(C)C)[C@H](C)CN([C@@H](C)CO)C(=O)c2cc(NC(=O)Nc3cccc4ccccc34)ccc2O1
Cc1onc(-c2ccccc2)c1C(=O)Oc1ccccc1
COC(=O)c1ccc2nc(-c3ccc(OC)c(OC)c3)c(Cc3ccc(C)cc3)n2c1
COc1ccc(C(=O)NCCC2=CCCCC2)cc1[N+](=O)[O-]
C[C@H]1CN([C@@H](C)CO)C(=O)CCCn2nncc2CO[C@@H]1CN(C)Cc1ccccc1C(F)(F)F
COc1ccc(N2C(=O)C3C(c4ccc(C(=O)O)cc4)NC(Cc4ccccc4)(C(=O)O)C3C2=O)c([N+](=O)[O-])c1 (configuration not stated)
Cc1ccc2nc(-c3ccc(Cl)cc3)c(Cc3ccccc3C(F)(F)F)n2c1
COc1ccc2cc(CO)c3cc(OC)c(OC)cc3c2c1
CC(C)(C)NC(=O)C(c1ccncc1)N(Cc1ccc(F)cc1)C(=O)c1ccc(-c2ccccc2)[nH]1 (configuration not stated)
Cc1noc(C)c1NC(=O)N(C)C[C@H]1OCCCC[C@@H](C)Oc2ccc(NC(=O)Nc3cccc4ccccc34)cc2C(=O)N([C@@H](C)CO)C[C@H]1C
Cn1c(CCN2CCOCC2)nc2cc(NC(=O)c3cccs3)ccc21
COc1ccccc1C(C(C(=O)c1ccccc1)N1CCOCC1)N1CCOCC1 (configuration not stated)
Cc1cccc(-c2ccc([C@H]3[C@@H](CO)N4CCCCN(S(=O)(=O)c5ccccc5C)C[C@H]34)cc2)c1
CCc1cc(CN2CCOCC2)c(NC(=O)c2ccccc2)s1
COc1ccccc1CC(=O)NCCc1c[nH]c2ccccc12
Cn1c(=O)n(C)c2cc([N+](=O)[O-])c(N3CCN(C(=O)c4cccc(F)c4)CC3)cc21
O=C(CSCc1ccc(Br)cc1)NCc1ccccn1
Cc1ccc(CCN2C(=O)c3ccccc3C2C(=O)NCc2cccnc2)cc1 (configuration not stated)
CS(=O)(=O)c1ccc(Cl)c(NC(=O)COC(=O)c2c(Cl)cccc2Cl)c1
COCC#Cc1ccc2c(c1)O[C@H](CN(C)C(=O)c1ccccc1)[C@@H](C)CN([C@H](C)CO)S2(=O)=O
Cc1noc(C)c1NC(=O)Nc1ccc2c(c1)C(=O)N([C@H](C)CO)C[C@H](C)[C@H](CN(C)C(=O)Nc1ccc3c(c1)OCO3)OCCCC[C@H](C)O2
